Out of some 39,000 compounds screened, about 1,500 (3.8%) were called active. This is one part of a sample in which actives are shown more often than they occur.
What follows are molecules tested on HSkMC (human skeletal muscle cells) (assay: cytotoxicity call (relative viability < 0.9)). Conditions: 10 µM.

Structure (SMILES) | cytotoxicity call
COc1ccc(S(=O)(=O)N(C)C[C@@H]2Oc3ccc(NS(=O)(=O)c4cccs4)cc3C(=O)N([C@@H](C)CO)C[C@H]2C)cc1 | inactive
COCC#Cc1cnc2c(c1)C(=O)N([C@@H](C)CO)C[C@@H](C)[C@@H](CN(C)S(=O)(=O)c1cn(C)cn1)O2 | inactive
COc1ccc2c3c(n(c2c1)C)[C@H](CO)N(C[C@]13CCN(CC1)C(=O)c1ccccc1)C(=O)Nc1ccccc1F | active
C[C@@H]1CN([C@@H](C)CO)C(=O)c2cccc(NC(=O)Nc3ccc(C(F)(F)F)cc3)c2O[C@@H]1CN(C)Cc1ccccc1 | inactive
C[C@H](CO)N1C[C@H](C)[C@H](CN(C)C(=O)Nc2ccc(F)cc2)OCCCC[C@H](C)Oc2ccc(NC(=O)C3CCCCCC3)cc2C1=O | inactive
C[C@H]1CCCCO[C@H](CN(C)S(=O)(=O)c2ccccc2)[C@@H](C)CN([C@@H](C)CO)C(=O)c2cc(NS(=O)(=O)c3cn(C)cn3)ccc2O1 | inactive
C[C@@H]1CCCCO[C@@H](CN(C)C(=O)c2ccccc2)[C@@H](C)CN([C@@H](C)CO)C(=O)c2cc(NC(=O)Cc3ccccc3)ccc2O1 | inactive
CC(C)NC(=O)N(C)C[C@@H]1Oc2c(NS(=O)(=O)c3cn(C)cn3)cccc2C(=O)N([C@@H](C)CO)C[C@@H]1C | inactive
C[C@@H]1CCCCO[C@@H](CN(C)C(=O)Nc2cccc3ccccc23)[C@@H](C)CN([C@H](C)CO)C(=O)c2cc(NC(=O)C3CCCCC3)ccc2O1 | active
CCCCCCCCCCCCCCCC[N+](C)(C)CCN(Cc1ccc(OC)cc1)c1ncccn1 | active
C[C@@H]1CN([C@H](C)CO)C(=O)c2cccc(NC(=O)Nc3ccc(C(F)(F)F)cc3)c2O[C@H]1CN(C)Cc1ccc(Cl)c(Cl)c1 | active
O=C(O)CCNC(=O)c1ccccc1 [listing 2 of 2 here] | inactive
Cc1ccc(S(=O)(=O)Nc2ccc3c(c2)C(=O)N([C@H](C)CO)C[C@H](C)[C@@H](CN(C)C(=O)CCC(F)(F)F)OCCCC[C@H](C)O3)cc1 | inactive
CN1CCC(Nc2nc(Nc3ccc(Oc4ccccc4)cc3)c3c(O)ncc(Br)c3n2)CC1 | active
C[C@H](CO)N1C[C@H](C)[C@H](CN(C)C(=O)NC2CCCCC2)OCCCC[C@H](C)Oc2ccc(NC(=O)Nc3ccc(C(F)(F)F)cc3)cc2C1=O | inactive
C[C@@H]1CN([C@@H](C)CO)C(=O)c2cc(NS(=O)(=O)c3cn(C)cn3)ccc2O[C@H]1CN(C)Cc1ccc(C(=O)O)cc1 | inactive
C[C@@H]1CN([C@@H](C)CO)C(=O)c2cccc(NC(=O)Nc3cccc4ccccc34)c2O[C@H]1CN(C)C(=O)Nc1ccc(C(F)(F)F)cc1 | active
C[C@@H]1CN([C@H](C)CO)C(=O)c2cccc(NC(=O)Nc3ccc(C(F)(F)F)cc3)c2O[C@@H]1CN(C)Cc1ccc(Cl)c(Cl)c1 | active
CC(C)NC(=O)Nc1ccc2c(c1)CC(=O)N([C@H](C)CO)C[C@H](C)[C@@H](CN(C)S(=O)(=O)c1cccs1)O2 | inactive
C[C@H](CO)N1C[C@H](C)[C@@H](CN(C)C(=O)Nc2cccc3ccccc23)Oc2ccc(NC(=O)Nc3ccc4c(c3)OCO4)cc2CC1=O | active
C[C@@H]1CCCCO[C@H](CN(C)Cc2ccc(C(F)(F)F)cc2)[C@H](C)CN([C@H](C)CO)C(=O)c2cc(NC(=O)Nc3ccc(C(F)(F)F)cc3)ccc2O1 | active
CC(C)NC(=O)N(C)C[C@@H]1OCCCC[C@H](C)Oc2ccc(NC(=O)Nc3ccc(C(F)(F)F)cc3)cc2C(=O)N([C@@H](C)CO)C[C@H]1C | inactive
COc1ccc(-c2ccc3c(c2)O[C@H](CN(C)CC2CCOCC2)[C@H](C)CN([C@H](C)CO)S3(=O)=O)cc1 | inactive

Structure (SMILES) | cytotoxicity call
COc1ccc(CN(C)C[C@H]2OCCCC[C@@H](C)Oc3ccc(NC(=O)Nc4ccc(C(F)(F)F)cc4)cc3C(=O)N([C@@H](C)CO)C[C@H]2C)cc1 | active
C[C@H]1CCCCO[C@H](CN(C)Cc2ccc(Cl)c(Cl)c2)[C@@H](C)CN([C@@H](C)CO)C(=O)c2cc(NC(=O)Nc3ccccc3)ccc2O1 | inactive
CO[C@@H]1CN(C)C(=O)c2cc(NC(=O)Nc3ccccc3F)ccc2OC[C@@H](C)N(Cc2ccccc2C(=O)O)C[C@@H]1C | inactive
CC(C)(Sc1cc(C(C)(C)C)c(O)c(C(C)(C)C)c1)Sc1cc(C(C)(C)C)c(OCC(=O)O)c(C(C)(C)C)c1 | active
C[C@H]1CN([C@@H](C)CO)C(=O)c2cccc(NC(=O)c3nc4ccccc4s3)c2O[C@H]1CN(C)S(=O)(=O)c1cn(C)cn1 | active
CN1CCN(Cc2ccc(NC(=O)Nc3ccc(Oc4cc(NC(=O)C5CC5)ncn4)cc3)cc2C(F)(F)F)CC1 | active
COc1ccc(S(=O)(=O)Nc2ccc3c(c2)CC(=O)N([C@H](C)CO)C[C@@H](C)[C@@H](CN(C)Cc2ccc(Cl)c(Cl)c2)O3)cc1 | active
O=C(O)CCNC(=O)c1cccc([N+](=O)[O-])c1 | inactive
C[C@H](CO)N1C[C@H](C)[C@@H](CN(C)C(=O)c2ccccc2)OCCCC[C@H](C)Oc2ccc(NC(=O)NC3CCCCC3)cc2C1=O | inactive
C[C@@H]1CCCCO[C@H](CN(C)C(=O)Nc2ccc(F)cc2)[C@@H](C)CN([C@H](C)CO)C(=O)c2cc(NC(=O)Nc3cccc4ccccc34)ccc2O1 | inactive
C[C@H](CO)N1C[C@H](C)[C@H](CN(C)Cc2ccncc2)OCCCC[C@H](C)Oc2ccc(NC(=O)c3ccccc3)cc2C1=O | inactive
Oc1ccc(C2(c3ccccc3F)CCC(F)(F)CC2)cc1 | inactive
C[C@H]1CN([C@@H](C)CO)C(=O)c2cccc(NS(=O)(=O)c3ccc(F)cc3)c2O[C@H]1CN(C)C(=O)Nc1ccc(C(F)(F)F)cc1 | inactive
COc1ccc2occ(C(C)=O)c2c1 | inactive
CC(C)NC(=O)N(C)C[C@H]1Oc2ccc(NC(=O)Cn3cnnn3)cc2CC(=O)N([C@H](C)CO)C[C@@H]1C | inactive
COc1ccc(S(=O)(=O)N2C[C@H](O)COC[C@H]3O[C@H](CC(=O)NCCCN4CCOCC4)CC[C@@H]32)cc1 | inactive
COc1ccc(NC(=O)Nc2ccc3c(c2)C(=O)N([C@H](C)CO)C[C@H](C)[C@@H](CN(C)Cc2ccc(C(F)(F)F)cc2)OCCCC[C@H](C)O3)cc1 | inactive
COc1ccc(C#Cc2cccc(-c3nc(C(=O)N[C@@H]4CCN(Cc5ccccc5)C4)cc4c3[C@H](CCO)N(S(=O)C(C)(C)C)C4)c2)cc1OC (stereo partly specified) | inactive
C[C@@H]1CN([C@H](C)CO)C(=O)c2cc(NC(=O)Nc3ccc(C(F)(F)F)cc3)ccc2O[C@@H]1CN(C)Cc1ccccc1 | inactive
Cc1ccc(S(=O)(=O)Nc2ccc3c(c2)CC(=O)N([C@H](C)CO)C[C@@H](C)[C@@H](CN(C)Cc2ccncc2)O3)cc1 | inactive
CCOC(=O)[C@H]1C/C=C/C[C@H](C(=O)OCC)C(=O)O[C@H]2[C@@H](OC)O[C@H](CO)[C@@H](OC(=O)Nc3ccc(OC)cc3)[C@@H]2OC1=O | inactive
C[C@@H]1CCCCO[C@@H](CN(C)Cc2ccc3c(c2)OCO3)[C@H](C)CN([C@H](C)CO)C(=O)c2cc(NC(=O)Nc3ccc4c(c3)OCO4)ccc2O1 | inactive
C[C@H]1CN([C@@H](C)CO)C(=O)c2cc(NS(=O)(=O)c3ccc(Cl)cc3)ccc2O[C@@H]1CN(C)Cc1ccc(Oc2ccccc2)cc1 | active

Structure (SMILES) | cytotoxicity call
Cc1ccc(S(=O)(=O)Nc2ccc3c(c2)C(=O)N([C@@H](C)CO)C[C@@H](C)[C@@H](CN(C)Cc2ccc(Oc4ccccc4)cc2)O3)cc1 | active
COc1cccc(S(=O)(=O)Nc2ccc3c(c2)[C@H]2C[C@H](CC(=O)NCCc4ccccc4)O[C@H](CO)[C@H]2O3)c1 | inactive
CCN(CC)c1ccnc([C@H]2COCCN2)n1 | inactive
Cc1noc(C)c1S(=O)(=O)Nc1ccc2c(c1)C(=O)N([C@@H](C)CO)C[C@H](C)[C@H](CN(C)S(=O)(=O)c1cccs1)O2 | inactive
C[C@H](CO)N1C[C@H](C)[C@H](CN(C)Cc2ccc(-c3ccccc3)cc2)Oc2ccc(NC(=O)Nc3ccc(F)cc3)cc2CC1=O | active
c1ccc(CNc2nn[nH]n2)cc1 | inactive
O=C(O)CCNC(=O)c1ccccc1 [listing 1 of 2 here] | inactive
Cc1noc(C)c1NC(=O)N(C)C[C@@H]1OCCCC[C@@H](C)Oc2ccc(NC(=O)Nc3ccccc3)cc2C(=O)N([C@@H](C)CO)C[C@@H]1C | inactive
C[C@@H]1CN([C@@H](C)CO)C(=O)Cc2cc(NC(=O)Nc3ccc(C(F)(F)F)cc3)ccc2O[C@H]1CN(C)Cc1ccncc1 | inactive
CC(C)NC(=O)[C@@H](N)c1ccccc1 | inactive
Cc1noc(C)c1NC(=O)Nc1ccc2c(c1)C(=O)N([C@H](C)CO)C[C@@H](C)[C@H](CN(C)C(=O)Nc1ccc(C(F)(F)F)cc1)O2 | inactive
C[C@@H]1CCCCO[C@H](CN(C)Cc2ccc(Cl)c(Cl)c2)[C@@H](C)CN([C@@H](C)CO)C(=O)c2cc(NS(=O)(=O)c3ccc(Cl)cc3)ccc2O1 | active
C[C@H](CO)N1C[C@H](C)[C@H](CN(C)Cc2ccc3c(c2)OCO3)Oc2ccc(NC(=O)Nc3ccc(C(F)(F)F)cc3)cc2C1=O | active
COc1ccc(NC(=O)N(C)C[C@@H]2OCCCC[C@@H](C)Oc3ccc(NC(=O)Nc4ccc(F)cc4)cc3C(=O)N([C@H](C)CO)C[C@@H]2C)cc1 | inactive
CO[C@@H]1CN(C)C(=O)c2ccc(NS(C)(=O)=O)cc2OC[C@@H](C)N(S(C)(=O)=O)C[C@H]1C | inactive
C[C@H]1CN([C@@H](C)CO)C(=O)Cc2cc(NC(=O)Cn3cnnn3)ccc2O[C@@H]1CN(C)S(=O)(=O)c1ccc(Cl)cc1 | inactive
O=C(CN1CCOCC1)NCC[C@H]1CC[C@H](NC(=O)c2ccccc2F)[C@H](CO)O1 | inactive
C[C@H](CO)N1C[C@H](C)[C@@H](CN(C)S(=O)(=O)c2ccc(Cl)cc2)Oc2ccc(NC(=O)Cn3cnnn3)cc2CC1=O | inactive
Cc1noc(C)c1NC(=O)Nc1ccc2c(c1)C(=O)N([C@H](C)CO)C[C@@H](C)[C@H](CN(C)C(=O)Nc1cccc3ccccc13)OCCCC[C@@H](C)O2 | inactive
C[C@@H]1CN([C@@H](C)CO)C(=O)Cc2cc(NC(=O)Nc3ccc4c(c3)OCO4)ccc2O[C@H]1CN(C)Cc1ccc(Oc2ccccc2)cc1 | inactive
C[C@@H]1CN([C@@H](C)CO)C(=O)c2cc(NC(=O)CCC(F)(F)F)ccc2O[C@@H](C)CCCCO[C@@H]1CN(C)S(=O)(=O)c1ccc(F)cc1 | inactive
C[C@@H]1CN([C@@H](C)CO)C(=O)c2cc(NC(=O)Nc3cccc4ccccc34)ccc2O[C@@H](C)CCCCO[C@H]1CN(C)Cc1ccccc1 | inactive
Clc1cccn2nnnc12 | inactive

Reference: the antibiotic and cytotoxicity screens of Wong et al. (2023)
